Experimental data from PubChem BioAssay (Tox21).
Where “and” joins values, the source holds several entries; their conditions need not be identical. Equal values may be shown once. Results filed as inconclusive are left out. A call without a number means that no potency is given here. Calls of active or inactive are those of the source. The call rests on the fitted dose curve; in most records, active means well fitted cell-killing curve with a large enough effect in the repeat runs; inconclusive means weak or mixed curves, or effect the other way; inactive means flat fitted curve, though single readings scatter.

Test: qHTS assay to identify small molecule antagonists of the androgen receptor (AR) signaling pathway using the MDA cell line in the presence of 0.5 nM R1881 - cell viability counter screen (AID 1259242); further: nearly all actives have a fitted effect of over 45% in size
Details: MDA-kb2 viability, CellTiter-Fluor protease fluorescence, 16 h; series mostly up to 92.4 µM
From the text: U.S. Tox21 Program National Center for Advancing Translational Sciences [NCATS] NIH Chemical Genomics Center [NCGC] U.S. Environmental Protection Agency [EPA] National Institutes of Environmental Health Sciences [NIEHS] National Toxicology Program [NTP] U.S. Food and Drug Administration [FDA] Tox21 Assay Overview: Androgen receptor (AR) is an important member of the nuclear receptor family. Its signaling plays a critical role in AR-dependent prostate cancer and other androgen related diseases. Considerable attention has been given in the past decades to develop methods to study and screen for the environmental chemicals that have the potential to interfere with metabolic homeostasis, reproduction, developmental and behavioral functions. Therefore AR binding assay for screening androgen antagonists can be used to identify potential endocrine disruptors. MDA-kb2 cells (from ATCC, deposited by Wilson et al.) were used to screen for AR inhibitors against Tox21 compound libraries. These cells are human breast carcinoma cells that were stably transfected with a luciferase reporter gene under control of the MMTV promoter that contains response elements for both androgen receptor (AR) and glucocorticoid receptor (GR). The current screening for identification of AR inhibitors against Tox21 libraries used lower concentration of (0.5 nM) R1881 as a stimulator. The cytotoxicity of the Tox21 compound libraries against MDA-kb2 cell line was tested by measuring live-cell protease activity using CellTiter-Fluor assay in the same wells.
Tox21 Assay Protocol Summary: MDA-kb2 cells (cells cultured without CO2) were dispensed at 3,000 cells/well in 4 uL of culture medium into white wall/solid-bottom 1536-well plates (Corning Life Sciences, Corning, NY) using a Multidrop Combi (ThermoFisher Scientific, Waltham, MA) dispenser. After the assay plates were incubated at a 37C and 0% CO2 for 5 hr, 23 nL of compounds dissolved in DMSO, positive controls or DMSO only was transferred to the assay plate by a Pintool station (Kalypsys, San Diego, CA). The transfer of compounds was followed by the addition of 1 uL of 0.5 nM (final concentration) agonist (R1881)/culture medium using a Flying Reagent Dispenser (FRD, Aurora Discovery, San Diego, CA). The plates were incubated at 37C and 0% CO2 for 16 hr. For cytotoxicity assay, 1 uL of CellTiter-Fluor reagent (Promega Corporation, Madison, WI) was added to each well using the FRD and after 30 min incubation at 37C and 0% CO2, The fluorescence intensity was measured using ViewLux plate reader (PerkinElmer, Shelton, CT).
Potency means the concentration at half of the fitted maximal effect.

Row | Structure (SMILES) | Potency | viability change, negative = cytotoxic
1 | C/C=C/C=C/COC(=O)C(C)C | inactive | 
2 | COc1cccc2c1C(=O)c1c(O)c3c(c(O)c1C2=O)C[C@@](O)(C(C)=O)C[C@@H]3O[C@H]1C[C@H](N)[C@H](O)[C@H](C)O1 | 48.9 µM (active) | 
3 | Nc1nc(N)nc(-c2cc(Cl)ccc2Cl)n1 | inactive | 
4 | FC(F)(F)c1cccc(Cl)c1 | inactive | 
5 | Cc1nc2n(c(=O)c1CCN1CCC(c3noc4cc(F)ccc34)CC1)CCCC2 | inactive | 
6 | O=c1c(O)c(-c2ccc(O)cc2O)oc2cc(O)cc(O)c12 | inactive | 
7 | Cc1nc(-c2ccc(Cl)cc2)oc1COC(C)(C)C(=O)O | inactive | 
8 | O=S(=O)(O)c1ccc(N=Nc2c(O)ccc3ccccc23)cc1 | 30.6 µM (active) | 
9 | CCO[Si](OCC)(OCC)OCC | inactive | 
10 | CC1(C)CC(O)CC(C)(C)N1 | inactive | 
11 | Cl[Si](Cl)(c1ccccc1)c1ccccc1 | inactive | 
12 | Cc1ccc(-c2ccccc2)cc1 | inactive | 
13 | NC[C@H]1O[C@H](O[C@H]2[C@H](O[C@@H]3O[C@H](CO)[C@@H](O)[C@H]3O)C(O)[C@H](N)C[C@@H]2N)[C@H](N)[C@@H](O)[C@@H]1O (stereo not given in full) |  | 2.91% [at 8.39 µM] (inactive)
14 | Nc1ccc(Oc2ccc(Cl)cc2)cc1 | inactive | 
15 | COc1ccc(-c2coc3cc(O)ccc3c2=O)cc1 | inactive | 
16 | O=C1NC(=O)[C@@H]2CC=CC[C@H]12 | inactive | 
17 | COCCOc1cc2cc(C(=O)NC3CCN(C(C)C)CC3)n(CC(=O)Nc3ccc(Cl)cn3)c2cn1 | inactive | 
18 | CC(C(=O)O)c1ccc2c(c1)[nH]c1ccc(Cl)cc12 (stereo not given) | inactive | 
19 | CC(C)(C)NSc1nc2ccccc2s1 | inactive | 
20 | CC1=CCC(=C(C)C)CC1 | inactive | 

Row | Structure (SMILES) | Potency | viability change, negative = cytotoxic
21 | Cc1cc(-n2nc3ccc(Cl)cc3n2)c(O)c(C(C)(C)C)c1 | inactive | 
22 | C#C[C@]1(O)CC[C@H]2[C@@H]3[C@H](C)CC4=C(CCC(=O)C4)[C@H]3CC[C@@]21C | inactive | 
23 | CCCCNS(=O)(=O)c1ccc(C)cc1 | inactive | 
24 | CN(C)c1ccc(C(=C2C=CC(=[N+](C)C)C=C2)c2ccc(N(C)C)cc2)cc1 | 7.66 µM (active) and 6.86 µM (active) and 3.35 µM (active) | 
25 | CC(C)(c1cc(Br)c(OCC(Br)CBr)c(Br)c1)c1cc(Br)c(OCC(Br)CBr)c(Br)c1 (stereo not given) | inactive | 
26 | CC1(C)CCC[C@]2(C)[C@H]3CCO[C@]3(C)CC[C@@H]12 | inactive | 
27 | CC(=O)[C@H]1CC[C@H]2[C@@H]3CCC4=CC(=O)CC[C@]4(C)[C@H]3CC[C@]12C | inactive | 
28 | Cc1c(F)c(N2CCNC(C)C2)cc2c1c(=O)c(C(=O)O)cn2C1CC1 (stereo not given) | inactive | 
29 | CCCCCCCCCCCCOCCOCCOCCOCCOCCOCCOCCOCCOCCO | 21.1 µM (active) | 
30 | CCc1oc2ccccc2c1C(=O)c1cc(I)c(O)c(I)c1 | inactive | 
31 | CCn1c2ccccc2c2cc([N+](=O)[O-])ccc21 | inactive | 
32 | CC[C@H](C)COC(=O)/C=C/c1ccc(N=Cc2ccc(OC)cc2)cc1 | inactive | 
33 | Cc1c(C)c2c(c(C)c1O)CC[C@@](C)(CCC[C@H](C)CCC[C@H](C)CCCC(C)C)O2 | inactive | 
34 | C=CC(C)(CCC=C(C)C)OC=O (stereo not given) | inactive | 
35 | CCCCCc1ccc(Cl)cc1 | inactive | 
36 | C=CC(=O)Nc1cc2c(Nc3ccc(F)c(Cl)c3)ncnc2cc1OCCCN1CCOCC1 | 0.376 µM (active) | 
37 | c1cnccn1 | inactive | 
38 | COc1ccc2c(c1)c(CC(=O)OC/C=C(\C)CC/C=C(\C)CCC=C(C)C)c(C)n2C(=O)c1ccc(Cl)cc1 | inactive | 
39 | [Cl][Pt-2]([Cl])([Cl])[Cl] | inactive | 
40 | Cc1ccc(C)cc1 | inactive | 
